# Screening data deposited in PubChem BioAssay by Johns Hopkins Ion Channel Center.
# An excerpt weighted towards active compounds, which were near 1.6% of everything screened.
# KCNQ2 pot: enhances the rat KCNQ2 potassium channel; O88943; CHO-K1 KCNQ2, FluxOR thallium flux fluorescence; hits give high values; B-score at 10 µM; 310,000 tested, 0.54% active; AID 2239;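 active means fluorescence ratio B-score at least 3 SD of library B-scores, with initial fluorescence B-score within 3 of them, cut at about 5.3 in these data; same plate scores as AID 2156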;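 further: B-score of peak minus minimum over baseline fluorescence ratio after K+ and Tl+ stimulus; positive B-score means potentiation of KCNQ2 with more thallium influx and brighter signal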
# KCNQ2 inh: KCNQ2 (rat) channel inhibition | CHO-K1 KCNQ2, FluxOR thallium flux, 20 min; hits give low values | B-score at 10 µM | 310,000 tested, 1.1% active;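 active means fluorescence ratio B-score at most minus 3 library SDs, with starting brightness B-score within 2 library SDs, cut at about -5.5 in these data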
# Kir21 confirm: confirmation of mouse Kir2.1 potassium channel inhibitors; 2,300 tested, 41% active; Tl flux remaining, % of negative control (hits give low values), % at 10 µM; shares compounds with KCNQ2 pot; Kir2.1-expressing cells, FluxOR thallium flux fluorescence; hits give low values;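 active means Primary-screen hit whose thallium flux fell at least 3 control SD below untreated wells in both duplicates, with normal baseline fluorescence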
# Target sequence (P35561 whole entry, looked up): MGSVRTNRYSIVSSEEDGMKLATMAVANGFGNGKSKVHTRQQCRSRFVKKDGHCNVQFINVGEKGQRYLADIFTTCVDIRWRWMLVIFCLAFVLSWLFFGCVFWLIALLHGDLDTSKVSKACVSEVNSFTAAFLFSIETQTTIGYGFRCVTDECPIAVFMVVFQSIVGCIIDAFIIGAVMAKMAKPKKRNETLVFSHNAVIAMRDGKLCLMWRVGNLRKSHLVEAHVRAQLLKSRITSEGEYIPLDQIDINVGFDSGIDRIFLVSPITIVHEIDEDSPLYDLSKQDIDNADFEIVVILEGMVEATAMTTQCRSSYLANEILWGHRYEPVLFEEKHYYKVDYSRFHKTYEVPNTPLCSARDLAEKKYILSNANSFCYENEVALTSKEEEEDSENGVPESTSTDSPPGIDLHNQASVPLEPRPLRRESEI
# HEK293 ctr: parental HEK293 activity in Kir2.1 inhibitor counter-screen; shares compounds with KCNQ2 pot; parental HEK293 cells, FluxOR thallium flux fluorescence; 0% = unstimulated blank wells; FluxOR signal as % of negative control (100 = no effect), % at 10 µM; 2,300 tested, 19% active;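 active means dye signal at least 3 control SD above or below untreated wells in both duplicates, raw fluorescence within 3, either direction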;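 further: percent is based on the flux ratio of peak minus minimum fluorescence over baseline F0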
# CHO-K1 Tl ctr: counter-screen for KCNQ2 potentiators: effect in parental CHO-K1 cells; shares compounds with KCNQ2 pot; FluxOR thallium flux fluorescence; zero = vehicle mean+3SD, 100% = vehicle-minus-blank window; activity increase over 3SD of controls, % at 10 µM; 1,200 tested, 43% active;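 active means signal rise of at least 3 SD above the untreated control mean, in both duplicate wells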;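 further: counter screen of KCNQ2 potentiator hits so any rise reflects channel-independent effects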
# KCNQ1 sel pot: selectivity of KCNQ2 potentiators: effect on human KCNQ1; shares compounds with KCNQ2 pot; AID 2283; CHO KCNQ1 stable, FluxOR thallium flux fluorescence; beyond 3SD, as % of vehicle-control signal; 1,200 tested, 28% active; activation over 3SD threshold, % at 10 µM;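 active means fluorescence ratio rise of at least 3 SD of vehicle wells above their mean, in both replicate wells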
# KCNQ2 pot conf: confirmation of rat KCNQ2 potassium channel potentiators | shares compounds with KCNQ2 pot | CHO-KCNQ2 cells, FluxOR thallium flux fluorescence | potentiation, less the hit threshold, % at 10 µM | 1,200 tested, 68% active | AID 2287;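 active means fluorescence ratio rising 3 SD or more over the vehicle control mean in both replicates, plus primary screen hit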;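 further: peak minus minimum thallium fluorescence divided by baseline after K/Tl stimulus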
# Kir21 spec: mouse Kir2.1 off-target activity of KCNQ2 potentiators; shares compounds with KCNQ2 pot; HEK293 Kir2.1, FluxOR thallium flux fluorescence; activity over 3SD threshold, % at 10 µM; 1,200 tested, 2% active; AID 2345;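 active means fluorescence ratio rise of at least 3 SD above the vehicle-control mean, seen in both replicates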
# KCNQ2 W236L MoA: potentiates the retigabine-insensitive rat KCNQ2 W236L mutant channel | current increase over 3SD of negative controls (%), hits give high values, % at 25 µM | 940 tested, 10% active | shares compounds with KCNQ2 pot | CHO KCNQ2-W236L, automated patch clamp current;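 active means current increase at least 3 SD of the untreated controls above them in both duplicate recordings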
# Hits are given with their value; – = inactive; · = no result shown.
SMILES,KCNQ2 pot,KCNQ2 inh,Kir21 confirm,HEK293 ctr,others
CSc1ccccc1C(=O)N(C)Cc1ccccc1,·,–,·,·,
CCC(=O)NC(=S)NNC(=O)c1ccccc1[N+](=O)[O-],·,–,·,·,
Cn1ncc2c(O/N=C(\N)c3ccc(C(F)(F)F)cc3)ncnc21,6,–,–,–,CHO-K1 Tl ctr=20;KCNQ1 sel pot=5.7;KCNQ2 pot conf=–;Kir21 spec=–
Cc1cccnc1Nc1nc(-c2ccccn2)cs1,–,–,·,·,
Cc1ccc(-c2cc(C(=O)N(C)Cc3cnn(C)c3C)c3cc(Br)ccc3n2)cc1,·,–,·,·,
Cc1ccc(S(=O)(=O)N2CCOCC2)cc1C(=O)N1c2ccccc2Sc2ccccc21,·,–,·,·,
COc1ccc(CCNC(=O)COc2ccc(N(C)S(=O)(=O)c3ccc(Cl)cc3)cc2)cc1,–,-6.5,–,–,
O=S(=O)(Nc1cccc(S(=O)(=O)N2CCOCC2)c1)c1cccs1,–,–,·,·,
O=C(NC1CC2CCCC(C1)N2Cc1ccc(F)cc1)c1ccc(F)cc1 (configuration not stated),–,–,·,·,
CC(=O)N(Cc1ccco1)c1nc(C(=O)Nc2ccc(Cl)cc2)c(C)s1,·,–,·,·,
C=CCn1c(SCc2c(C)noc2C)nc2sc3c(c2c1=O)CCCC3,·,–,·,·,
CCn1c(=O)c2sccc2n(Cc2ccccc2)c1=O,·,–,·,·,
O=C(NCc1cccs1)C1CCCN1C(=O)Nc1ccc(F)cc1 (configuration not stated),·,–,·,·,
Cc1ccc(/C=C(\NC(=O)c2ccc(C)cc2)c2nc(=S)[nH][nH]2)cc1,5.95,–,–,–,CHO-K1 Tl ctr=–;KCNQ1 sel pot=–;KCNQ2 pot conf=–;Kir21 spec=–
Cc1oc2ccc(O)c(CN(C)C)c2c1C(=O)c1ccccc1,·,–,·,·,
Cc1cccc2cc(CN(Cc3nnnn3C3CCCCC3)C3CCCC3)c3nnnn3c12,·,–,·,·,
O=C(NCCc1cn2ccsc2n1)C1CCCCC1,–,–,·,·,
COc1ccc(CCNC(=O)CN2CCCc3ccccc32)cc1OC,·,–,·,·,
Cc1ccc([N+](=O)[O-])cc1S(=O)(=O)NCC1COc2ccccc2O1 (configuration not stated),·,–,73%,–,
O=C(COc1cccc2ccccc12)Nc1ccc(Cl)cc1C(=O)O,7.2,–,–,129%,CHO-K1 Tl ctr=–;KCNQ1 sel pot=–;KCNQ2 pot conf=23;Kir21 spec=–;KCNQ2 W236L MoA=–
Cc1ccc2oc3nc(C)c(C(=O)Nc4cccc(C(F)(F)F)c4)cc3c(=O)c2c1,–,–,·,·,
Cc1ccc(COc2ccsc2C(=O)NNC(N)=S)cc1,·,–,·,·,
Cc1cccc2[nH]c(SCC(=O)N3CCOCC3)nc12,·,–,·,·,
COc1ccc(N2CCOCC2)c(NC(=O)COc2cccc(C)c2C)c1,·,–,·,·,
Cc1ccc(S(=O)(=O)Nc2cccc(C(=O)NCC3(N4CCCCC4)CCCCC3)c2)cc1F,–,–,·,·,
SMILES,KCNQ2 pot,KCNQ2 inh,Kir21 confirm,HEK293 ctr,others
OC(CNCC1CCCO1)COc1ccc(OCC(O)CNCC2CCCO2)cc1 (configuration not stated),–,–,·,·,
Cc1cc(NS(=O)(=O)c2ccccc2)c(C)c(Cl)c1O,·,–,69%,–,
O=C(O)c1cc(NN=Nc2ccc(Br)cc2)cc([N+](=O)[O-])c1,7.4,–,–,–,CHO-K1 Tl ctr=–;KCNQ1 sel pot=33;KCNQ2 pot conf=16;Kir21 spec=–;KCNQ2 W236L MoA=–
CCOC(=O)C(NC(=O)c1ccccc1)=C1C=C(C)OC(C)=C1,6.8,–,–,–,CHO-K1 Tl ctr=1.7;KCNQ1 sel pot=–;KCNQ2 pot conf=8.7;Kir21 spec=–;KCNQ2 W236L MoA=–
S=c1[nH]cnc2sc(-c3ccccc3)cc12,24,–,–,–,CHO-K1 Tl ctr=–;KCNQ1 sel pot=–;KCNQ2 pot conf=70;Kir21 spec=–;KCNQ2 W236L MoA=–
COc1ccc(CCN2C(=O)CSC2=Nc2ccc(C)cc2C)cc1OC,–,–,·,·,
COc1ccccc1CC(=O)N1CCCc2cc(C)ccc21,·,–,–,–,
C[n+]1cccc(O)c1SCc1ccccc1,–,–,·,·,
COc1ccccc1N(C)S(=O)(=O)c1ccc(C(=O)OCC(=O)NCCC2=CCCCC2)cc1,–,–,·,·,
O=C(CCC1CCCCC1)NNC(=O)NC12CC3CC(CC(C3)C1)C2,9.28,–,–,–,CHO-K1 Tl ctr=–;KCNQ1 sel pot=–;KCNQ2 pot conf=12.0;Kir21 spec=–;KCNQ2 W236L MoA=–
COc1cccc2sc(Nc3nnc(-c4ccc(F)cc4)o3)nc12,19.7,–,–,467.5%,CHO-K1 Tl ctr=–;KCNQ1 sel pot=–;KCNQ2 pot conf=59.5;Kir21 spec=–;KCNQ2 W236L MoA=–
O=S(=O)(/N=C(/c1ccccc1)N1CCCCC1)c1ccccc1,–,–,·,·,
Cc1nc2ccccn2c1C(=O)N=Nc1c(O)[nH]c2ccccc12,·,–,·,·,
CCOc1cc(/C=N/O)ccc1OS(=O)(=O)c1ccc(C)cc1,–,–,48%,–,
COc1ccc(C(=O)NC(Cc2c[nH]c3ccccc23)C(=O)O)cc1 (configuration not stated),·,–,·,·,
CCCCc1ncc(CN2CCC(n3nccc3NC(=O)c3ccccc3OC)CC2)[nH]1,–,–,·,·,
O=C(O)/C=C/C(=O)c1ccc2c(c1)CCc1ccccc1-2,8.6,–,·,·,CHO-K1 Tl ctr=30;KCNQ1 sel pot=–;KCNQ2 pot conf=35;Kir21 spec=–;KCNQ2 W236L MoA=–
O=C(Cc1cccs1)N1CCN(c2ccc(F)cc2)CC1,–,–,·,·,
Cc1cccc(CN2CCc3c([nH]c4ccccc34)C2)c1,–,–,43.0%,–,
CN(C)c1ccc(/C=C(\C#N)C(=O)c2ccccc2)cc1,–,–,·,·,
CN1CCN(CCCN2c3ccccc3Sc3ccc(Cl)cc32)CC1,–,-9.13,13.5%,–,
Cc1ccc(N=C2NC(=O)/C(=C\c3ccc(C)s3)S2)cc1,–,–,·,·,
O=C(NCc1csc2ccc(Cl)cc12)Nc1ccccc1,·,–,·,·,
CCOc1cc(C)c(Cl)cc1S(=O)(=O)NCc1ccco1,·,–,56%,–,
CCC(C)c1ccc(NC(=O)C2CC3CCC2C3)cc1 (configuration not stated),26.1,–,–,–,CHO-K1 Tl ctr=7.5;KCNQ1 sel pot=–;KCNQ2 pot conf=105.0;Kir21 spec=–;KCNQ2 W236L MoA=–
COc1ccc(C(=O)NCC(=O)N2CCN(C(=O)c3ccco3)CC2)cc1,–,–,·,·,
c1ccc(Oc2c3ccccc3nc3ccccc23)cc1,–,–,·,·,
